In ChEMBL document CHEMBL4513216, “Probing the Open Global Health Chemical Diversity Library for Multistage-Active Starting Points for Next-Generation Antimalarials” (ACS Infect Dis, 2020):
The whole screen tested about 69,000 compounds, of which about 8,600 (12%) showed an effect of 50% or more. For the sample, strong results were picked, then their nearest neighbours and some compounds at random.

System: Plasmodium berghei
Experiment: Screen against P. berghei liver stage (PbLuc), transformed with Luciferase, at 10uM
Assay type: functional, HepG2
Details: tested at 10 uM

Row | SMILES | INHIBITION [%]
1 | COc1cccc(CNc2cnn(C)c(=O)c2Cl)c1 | 49.6
2 | O=C(c1ccccn1)N1CCC2(CC1)COC(COc1cccnc1)C2 (stereo not given) | 5.67
3 | CC1CN(C)c2ccccc2CN1CCn1cncn1 (stereo not given) | 38
4 | CO[C@@H]1CC[C@H]2[C@H]1OCCN2C(=O)c1nn(C)c2ccccc12 | -9.23
5 | CCc1nc(CSCc2csc(CS(C)(=O)=O)n2)cs1 | -29.2
6 | CCc1sc(C(=O)NC2CC2)cc1C | 38
7 | COc1ccc(-c2nc3c([nH]2)CCNC3)c(OC)c1OC | 28.7
8 | CC(Cn1cccn1)NC(=O)NCc1cccnc1OC(C)C (stereo not given) | 11.2
9 | NC(=O)c1cn[nH]c1C1CCCN1C(=O)COc1ccccc1 (stereo not given) | 52.7
10 | COc1ccc(CN2C[C@@H]3CN(Cc4ccoc4)C[C@@H]3C2=O)cc1 | -4.82
11 | CN1CCN(c2nsc(-c3cccnc3)c2C#N)CC1 | 62.3
12 | CN1CCN(C)C(c2nnc3ccc(C(=O)N4CCOCC4)cn23)C1 (stereo not given) | 8.03
13 | CC(NC(=O)Nc1cccnc1N1CCCC1)c1ccccn1 (stereo not given) | -17.9
14 | Cc1ccoc1C(=O)N1CC[C@H]2[C@@H]1CCC(=O)N2c1cccnc1 | -7.38
15 | OC(COc1ccc(F)cc1)CN1CCC(c2ccn[nH]2)CC1 (stereo not given) | 37.9
16 | O=C(CCC1CCCO1)NCCCO (stereo not given) | 51
17 | OC1(CNCCc2csc(-c3ccncc3)n2)CCCNC1 (stereo not given) | -15
18 | Cc1nc(C)c(C(=O)N2Cc3cc(F)ccc3CC2C)o1 (stereo not given) | -9.17
19 | CCC(=O)N1C[C@@H]2CCN(c3cnccn3)C[C@@H]2C1 | -18.4
20 | CC(C)CN1CC[C@@H]2[C@@H]1CCN2C(=O)N1CCCC1 | 31.9
21 | CCOc1ccc(CN2CCC(c3ccn[nH]3)C2)cc1CO (stereo not given) | 43.85
22 | Cn1ccnc1CN1CCN2C[C@H](Oc3ccccc3)C[C@H]2C1 | 39.8
23 | COC(CNC(=O)NCc1c(C)cc(C)[nH]c1=O)c1ccccc1 (stereo not given) | 36.1
24 | CCC[C@@H]1CN(Cc2c[nH]nc2-c2ccc(F)cc2)C[C@H]1NS(C)(=O)=O | 27.4

Row | SMILES | INHIBITION [%]
25 | Cc1cc2c(c(=O)n1CCC(=O)O)C=CC(C)(C)O2 | 10.9
26 | CN(C)C(=O)N1C[C@@H](C(=O)NCc2ccco2)C[C@H]2OCC[C@H]21 | -28
27 | CC(C(=O)N1CCCN(c2ccccc2C#N)CC1)n1cccn1 (stereo not given) | -6.44
28 | CC(C)CC(=O)N1CCN(Cc2csc(-c3ncccn3)n2)CC1 | 10.6
29 | O=C(NCCc1nccs1)c1cn(CCN2CCNCC2)nn1 | -45
30 | CN(Cc1nc(-c2ccccc2)no1)Cc1cnc(N2CCOCC2)s1 | 25.8
31 | Cc1csc(CCCNC(C)CC(=O)Nc2ccc(F)cc2)n1 (stereo not given) | 40
32 | Cc1oncc1C(=O)N1CC[C@H]2C[C@H](c3ccncn3)O[C@@H]2C1 | 11.3
33 | CN(Cc1nccn1CC(F)(F)F)C(=O)c1ccc2c(c1)OCO2 | 6.33
34 | Cc1nc(CNCc2c(C(C)C)nn(C)c2N2CCOCC2)cs1 | 49.6
35 | CN(C)S(=O)(=O)NCc1cccnc1Oc1ccccc1F | 5.46
36 | O=C(NCCc1cnccn1)c1ccc(S(=O)(=O)NC2CCC2)cc1 | 40.3
37 | CCc1ocnc1C(=O)N1CCCC(n2nc(C)nc2C)C1 (stereo not given) | 11.715
38 | COCC(=O)N1C[C@H](N(C)Cc2cncnc2)[C@H]2OCCC[C@H]21 | 64.7
39 | Cc1cncc(Oc2ccc(CO)cc2)n1 | 44.3
40 | CN(C(=O)Cc1coc(-c2ccccc2)n1)C1(C#N)CCC1 | 78.3
41 | CCn1cc(-c2cc(C(F)F)nc3sc(C(N)=O)c(N)c23)c(C)n1 | -35.4
42 | CCC(=O)N1CC[C@H]2[C@H](C[C@@H](Cn3cccn3)N2c2nccs2)C1 | 21.6
43 | O=C(Nc1ccc(CCN2CCSCC2)cc1)NC1CC1 | 1.79
44 | CCc1noc(C(C)N(C)CC(=O)Nc2ccc(C)cc2)n1 (stereo not given) | 27.6
45 | CCS(=O)(=O)N1CCC(NC(=O)c2cc(C(C)C)ccc2O)CC1 | -7.1
46 | Cc1ncc(C(=O)N2CCOC(C(=O)N3CCCCCC3)C2)c(C)n1 (stereo not given) | 35.1
47 | CCOCCN1CCN(CCC(=O)N2CCCCC2)CC1 | 64.1
48 | Cc1ncsc1C(=O)NCCc1cccs1 | -25.667

Row | SMILES | INHIBITION [%]
49 | Cc1cc(Br)oc1C(=O)N1CCN(CC(N)=O)CC1 | 20.9
50 | Cc1cc(N2CCN(Cc3ccnn3C)CC2)cc(C2CCCN2)n1 (stereo not given) | 37.45
51 | CCN1C[C@H]2CCN(C(=O)Nc3ccccc3C)CC[C@H]2S1(=O)=O | 50.6
52 | COc1ccc(CNC2CCc3ncnn3C2)cc1OCCCC#N (stereo not given) | 28.7
53 | CN(C)c1ccc(C(=O)N2CCC(c3cc4ncccc4[nH]3)CC2)cc1 | 57.7
54 | Cc1ccc2nc(CN3CCC(O)(CN4CCCC4)CC3)cc(O)c2c1 | 69.3
55 | CN(C)[C@H]1CCCCN(C(=O)c2cccc(-c3cccc(F)c3)c2)C1 | 60.4
56 | CCCc1nc(CNc2ccc(F)c(F)c2)no1 | -9.51
57 | O=C(CCN1CCCC1)Nc1c2c(cc3c1CCC3)CCC2 | 6.29
58 | CN(CCc1noc(C2CC2)n1)C(=O)CCc1cc2n(n1)CCCNC2 | 46.6
59 | Cc1cc(NC(=O)CN2C(=O)CC(C)(C)c3ccccc32)no1 | 29.7
60 | COc1ccc(C(=O)O)cc1-c1cccc2c1CCNC2 | 21.2
61 | CCCc1nc(C(C)(C)NC(=O)C2CC(=O)N(C3CC3)C2)no1 (stereo not given) | 40
62 | CC(=O)N1CCC(C(=O)NCc2cc[nH]n2)(c2ccccc2)CC1 | -11.9
63 | CC(C)CCN1C[C@@H]2C[C@H](C(=O)NCc3ccccc3)[C@H](C1)O2 | 11.6
64 | Cc1cc(C)n(-c2nc(C(=O)NCCN3CCC(C)CC3)cs2)n1 | 61
65 | O=C(Cn1c(-c2ccco2)cc2cccnc21)N1CCCC1 | -16.8
66 | c1cncc(COCc2nnc3n2CCN(Cc2ccoc2)C3)c1 | 35.1
67 | O=C(CCC(F)(F)F)N1CCCC2(CCC(=O)N(CC3CC3)C2)C1 (stereo not given) | 59.4
68 | O=C(NCC1CC1)[C@@H]1C[C@@H]2CCN(Cc3ccoc3)C[C@@H]2O1 | -10.3
69 | COCCOCC(=O)Nc1ccc(C)cc1Cl | -71.6
70 | O=C(c1ccnnc1)N1CC[C@]2(C[C@H](Oc3ncccc3F)CO2)C1 | -29.3
